From PubChem BioAssay (Tox21)
Results filed as inconclusive are left out. The source made the active and inactive calls. Unless noted, the call rests on the fitted dose curve; in most records, active means well fitted curve in the direction sought with a large enough effect in the repeat runs; inconclusive means weak or mixed curves; inactive means no such curve, though single readings can be large; an effect the other way counts as inactive or inconclusive.

How the values were obtained:
[1] = qHTS assay to test for compound auto fluorescence at 535 nm (green) in HEK293 cells (AID 720680)
[2] = qHTS assay to test for compound auto fluorescence at 460 nm (blue) in HEK293 cell free culture (AID 720681)
In short: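 Compounds were added to cell-free DMEM with 10% FBS and fluorescence read directly. The blue channel used 405 nm excitation and 460 nm emission, with triamterene as the reference fluorophore.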

[3] = qHTS assay to test for compound auto fluorescence at 535 nm (green) in HEK293 cell free culture (AID 720682)
In short: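 Compounds were pin-transferred into cell-free DMEM with 10% FBS, and green fluorescence was read at excitation 485 nm and emission 535 nm. Intensities were expressed as fluorescein-equivalent values.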

[4] = qHTS assay to test for compound auto fluorescence at 590 nm (red) in HEK293 cell free culture (AID 720683)
In short: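 Cell-free wells of DMEM with 10% FBS received compound, and intrinsic fluorescence was read at excitation/emission 540/590 nm. Values expressed as equivalence to Rose Bengal sodium.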

[5] = qHTS assay to test for compound auto fluorescence at 590 nm (red) in HepG2 cell free culture (AID 720684)
In short: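 Compounds are added to culture medium (MEM, 10% FBS) lacking cells, then fluorescence is read at excitation 540 nm, emission 590 nm, with Rose Bengal sodium as the equivalency standard.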

[6] = qHTS assay to test for compound auto fluorescence at 460 nm (blue) in HepG2 cell free culture (AID 720685)
In short: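 Compound (23 nL) or DMSO pinned into cell-free MEM with 10% FBS; blue fluorescence read at 405/460 nm excitation/emission, expressed as auto-fluorescence equivalency to triamterene.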

[7] = qHTS assay to test for compound auto fluorescence at 535 nm (green) in HepG2 cell free culture (AID 720686)
[8] = qHTS assay to test for compound auto fluorescence at 460 nm (blue) in HepG2 cells (AID 720687)
In short: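 HepG2 cells in MEM with 10% FBS, attached overnight at 37 C, were exposed to compound or DMSO for 1 hr at 37 C, 5% CO2. Blue fluorescence was read at 405/460 nm, with triamterene as reference fluorophore.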

[9] = target: Glucocorticoid receptor (Homo sapiens) (UniProt P04150); assay: qHTS assay to identify small molecule agonists of the glucocorticoid receptor (GR) signaling pathway (AID 720691; active means well fitted activation curve with a large enough effect in the signal ratio in the repeat runs, not every such curve was filed as active; the % refers to the signal ratio); conditions: GR-bla HeLa, beta-lactamase reporter ratio, 18 h; activation: at 62.4 µM (top of the series)
Sequence of Glucocorticoid receptor (Homo sapiens) (P04150 whole entry, looked up): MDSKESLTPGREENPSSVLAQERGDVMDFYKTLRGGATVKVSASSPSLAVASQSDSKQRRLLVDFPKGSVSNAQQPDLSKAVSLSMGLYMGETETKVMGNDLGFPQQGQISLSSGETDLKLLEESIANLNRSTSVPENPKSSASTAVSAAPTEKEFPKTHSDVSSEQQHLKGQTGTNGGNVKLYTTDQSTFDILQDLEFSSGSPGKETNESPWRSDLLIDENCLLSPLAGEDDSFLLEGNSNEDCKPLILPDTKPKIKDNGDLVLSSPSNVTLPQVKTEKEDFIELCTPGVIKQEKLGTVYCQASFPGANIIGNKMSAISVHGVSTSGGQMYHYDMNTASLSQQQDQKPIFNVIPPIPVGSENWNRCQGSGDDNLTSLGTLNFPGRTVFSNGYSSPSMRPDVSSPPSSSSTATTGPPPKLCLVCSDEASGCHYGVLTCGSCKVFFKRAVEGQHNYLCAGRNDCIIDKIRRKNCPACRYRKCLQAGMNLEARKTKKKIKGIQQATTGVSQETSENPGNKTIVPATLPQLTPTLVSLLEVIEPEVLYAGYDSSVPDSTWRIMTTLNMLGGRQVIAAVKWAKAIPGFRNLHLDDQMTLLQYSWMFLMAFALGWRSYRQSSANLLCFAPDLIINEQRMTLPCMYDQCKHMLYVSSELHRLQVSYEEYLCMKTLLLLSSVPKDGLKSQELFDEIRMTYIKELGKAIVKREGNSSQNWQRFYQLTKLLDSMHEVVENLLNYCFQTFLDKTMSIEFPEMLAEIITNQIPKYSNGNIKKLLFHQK
In short: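 qHTS in GR-bla HeLa cells: 4 h settling at 37 C/5% CO2, 18 h compound incubation at 37 C, 2 h LiveBLAzer B/G FRET substrate at room temperature, fluorescence intensity measured.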

[10] = target: Glucocorticoid receptor (Homo sapiens) (UniProt P04150); assay: qHTS assay to identify small molecule antagonists of the glucocorticoid receptor (GR) signaling pathway (AID 720692; active means well fitted inhibition curve with a large enough effect in the signal ratio in the repeat runs, not every such curve was filed as active; the % refers to the signal ratio)
In short: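 Inhibition of glucocorticoid signalling is measured in HeLa cells with a GRE-controlled beta-lactamase reporter; cells are co-treated with compound and 5 nM dexamethasone (final) for 18 h before FRET substrate readout.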

[11] = qHTS assay to identify small molecule antagonists of the glucocorticoid receptor (GR) signaling pathway - cell viability counter screen (AID 720693); further: nearly all actives have a fitted effect of over 55% in size
[12] = qHTS assay for identifying genotoxic compounds that show differential cytotoxicity against isogenic chicken DT40 cell lines with known DNA damage response pathways - wild type cell line (AID 743012); further: nearly all actives have a fitted effect of over 60% in size; further: potency means the concentration at half of the fitted maximal effect
In short: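 First, wild type DT40 cells were plated at 300 per well and equilibrated about 0.5 h at 37 C/5% CO2. Next, compounds in DMSO were added and exposure lasted 40 h. Finally, CellTiter-Glo was added for 30 min at room temperature and luminescence recorded.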

[13] = qHTS assay for identifying genotoxic compounds that show differential cytotoxicity against isogenic chicken DT40 cell lines with known DNA damage response pathways - Rev3 mutant cell line (AID 743014); further: nearly all actives have a fitted effect of over 55% in size; further: potency means the concentration at half of the fitted maximal effect
[14] = qHTS assay for identifying genotoxic compounds that show differential cytotoxicity against isogenic chicken DT40 cell lines with known DNA damage response pathways - Rad54/Ku70 mutant cell line (AID 743015); further: nearly all actives have a fitted effect of over 60% in size; further: potency means the concentration at half of the fitted maximal effect
[15] = qHTS assay to identify small molecule antagonists of the androgen receptor (AR) signaling pathway - cell viability counter screen (AID 743033; further: nearly all actives have a fitted effect of over 45% in size)
[16] = qHTS assay to identify small molecule antagonists of the androgen receptor (AR) signaling pathway using the MDA cell line - cell viability counter screen (AID 743041; further: nearly all actives have a fitted effect of over 45% in size)
In short: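 Same-well cytotoxicity was assessed by CellTiter-Fluor in MDA-kb2 AR-luc cells after 16 h of compound treatment under R1881 agonism.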

[17] = target: Androgen receptor (Homo sapiens) (UniProt P10275); assay: qHTS assay to identify small molecule agonists of the androgen receptor (AR) signaling pathway using the MDA cell line (AID 743040; further: nearly all actives have a fitted effect of over 20% in size)
Sequence of Androgen receptor (Homo sapiens) (P10275 whole entry, looked up): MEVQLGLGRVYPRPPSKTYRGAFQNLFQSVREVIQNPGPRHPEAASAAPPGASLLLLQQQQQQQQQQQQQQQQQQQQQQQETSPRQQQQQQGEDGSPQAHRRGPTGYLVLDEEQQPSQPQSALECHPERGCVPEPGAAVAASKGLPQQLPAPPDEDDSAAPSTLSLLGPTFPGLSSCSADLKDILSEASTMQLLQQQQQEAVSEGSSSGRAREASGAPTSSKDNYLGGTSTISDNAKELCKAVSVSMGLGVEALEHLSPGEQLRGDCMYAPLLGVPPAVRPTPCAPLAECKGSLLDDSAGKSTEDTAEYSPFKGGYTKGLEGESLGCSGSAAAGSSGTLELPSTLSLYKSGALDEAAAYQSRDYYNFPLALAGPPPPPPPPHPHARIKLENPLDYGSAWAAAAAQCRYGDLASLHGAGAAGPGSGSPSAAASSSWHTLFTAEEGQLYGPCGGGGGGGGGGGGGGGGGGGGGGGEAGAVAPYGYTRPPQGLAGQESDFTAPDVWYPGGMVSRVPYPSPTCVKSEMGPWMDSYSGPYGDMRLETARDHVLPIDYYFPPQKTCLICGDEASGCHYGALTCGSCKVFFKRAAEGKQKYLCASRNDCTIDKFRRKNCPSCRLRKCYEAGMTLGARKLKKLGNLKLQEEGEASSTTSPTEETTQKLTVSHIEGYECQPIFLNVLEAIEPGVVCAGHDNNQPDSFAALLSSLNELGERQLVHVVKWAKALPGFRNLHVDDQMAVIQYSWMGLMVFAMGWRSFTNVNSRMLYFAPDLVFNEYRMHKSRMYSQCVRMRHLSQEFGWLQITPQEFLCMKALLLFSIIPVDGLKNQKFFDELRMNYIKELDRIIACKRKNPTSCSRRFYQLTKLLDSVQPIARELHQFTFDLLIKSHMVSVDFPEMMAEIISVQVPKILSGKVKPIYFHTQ
In short: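 Human breast carcinoma MDA-kb2 reporter cells (MMTV-luc, AR/GR elements) were treated for 16 h at 37C in 0% CO2 following a 5 h settling period. Signal was quantified by ONE-Glo luminescence.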

[18] = target: Androgen receptor (Homo sapiens) (UniProt P10275); assay: qHTS assay to identify small molecule agonists of the androgen receptor (AR) signaling pathway (AID 743036; active means well fitted activation curve with a large enough effect in the signal ratio in the repeat runs, with a control signal flat, not every such curve was filed as active; the % refers to the signal ratio)
In short: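 Activation was read as beta-lactamase FRET signal from LiveBLAzer B/G substrate, added for 2 h at room temperature. Before that, GeneBLAzer AR-UAS-bla GripTite (HEK293) cells had 16 h compound exposure at 37C.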

[19] = target: Androgen receptor (Homo sapiens) (UniProt P10275); assay: qHTS assay to identify small molecule antagonists of the androgen receptor (AR) signaling pathway using the MDA cell line (AID 743042; further: nearly all actives have a fitted effect of over 55% in size)
In short: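 MDA-kb2 breast carcinoma cells carrying MMTV-luciferase (AR/GR responsive) were co-treated with compounds and the agonist R1881 for 16 h at 37C. Inhibition read as ONE-Glo luminescence; CellTiter-Fluor fluorescence measured in parallel for cytotoxicity.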

Measured: Potency

Cc1ccccc1OCC(O)CNCCOc1ccc(C(N)=O)cc1 (stereo unspecified)
not listed: [17] | [18] | [19]
inactive: all other assays above

O=C(O)COc1ccc(CCNS(=O)(=O)c2ccccc2)s1
not listed: [17] | [18] | [19]
inactive: all other assays above

COc1ccc(CCNC[C@H](O)c2ccc(O)cc2)cc1OC
not listed: [17] | [18] | [19]
inactive: all other assays above

CCCCCC(O)/C=C/C=O (stereo unspecified)
not listed: [17] | [18] | [19]
inactive: all other assays above

COc1cc(S(C)=O)ccc1-c1nc2ncccc2[nH]1 (stereo unspecified)
not listed: [17] | [18] | [19]
inactive: all other assays above

CCCc1ccc(C(=O)O)cc1
not listed: [17] | [18] | [19]
inactive: all other assays above

COC1=C(C(=O)O)N2C(=O)[C@@H](NC(=O)[C@H](N)C3=CCC=CC3)[C@H]2SC1
not listed: [17] | [18] | [19]
inactive: all other assays above

NC[C@@H]1O[C@H](O[C@H]2[C@@H](O)[C@H](O[C@@H]3[C@@H](O)[C@H](N)C[C@H](N)[C@H]3O[C@H]3O[C@H](CO)[C@@H](O)[C@H](O)[C@H]3N)O[C@@H]2CO)[C@H](N)[C@@H](O)[C@@H]1O
not listed: [17] | [18] | [19]
inactive: all other assays above

CC(O)[C@@H]1NC(=O)[C@H](CCCCN)NC(=O)[C@@H](Cc2c[nH]c3ccccc23)NC(=O)[C@H](Cc2ccccc2)NC(=O)[C@@H](NC(=O)[C@H](N)Cc2ccccc2)CSSC[C@@H](C(=O)N[C@H](CO)[C@@H](C)O)NC1=O (stereo partly specified)
not listed: [17] | [18] | [19]
inactive: all other assays above

CCCN(CC)C(CC)C(=O)Nc1c(C)cccc1C (stereo unspecified)
not listed: [17] | [18] | [19]
inactive: all other assays above

c1ccc2c(CCC3CCNCC3)c[nH]c2c1
active: [12] 13.3 µM | [13] 29.8 µM | [14] 26.6 µM
not listed: [17] | [18] | [19]
inactive: all other assays above

CO[C@H]1[C@@H](O)[C@H](N)[C@@H](O[C@H]2O[C@H]([C@H](C)N)CC[C@H]2N)[C@H](O)[C@@H]1N(C)C(=O)CN
not listed: [17] | [18] | [19]
inactive: all other assays above

CCCCCCCCCCCCCCCC(=O)OCCC1CCN(CCCN2c3ccccc3Sc3ccc(S(=O)(=O)N(C)C)cc32)CC1
not listed: [17] | [18] | [19]
inactive: all other assays above

NS(=O)(=O)c1cc2c(cc1Cl)NC(Cc1ccccc1)NS2(=O)=O (stereo unspecified)
not listed: [17] | [18] | [19]
inactive: all other assays above

O=P(O)(O)C(Sc1ccc(Cl)cc1)P(=O)(O)O
not listed: [17] | [18] | [19]
inactive: all other assays above

CN1CCN(C2=Nc3ccccc3Cc3ccccc32)CC1
active: [12] 26.6 µM | [13] 23.7 µM | [14] 29.8 µM
not listed: [17] | [18] | [19]
inactive: all other assays above

CN[C@@H]1CCc2[nH]c3ccc(C(N)=O)cc3c2C1
not listed: [17] | [18] | [19]
inactive: all other assays above

Cc1c(N)nc(C(CC(N)=O)NCC(N)C(N)=O)nc1C(=O)NC(C(=O)NC(C)C(O)C(C)C(=O)NC(C(=O)NCCc1nc(-c2nc(C(=O)NCCCN[C@@H](C)c3ccccc3)cs2)cs1)C(C)O)C(O[C@@H]1O[C@@H](CO)[C@@H](O)[C@H](O)[C@@H]1O[C@H]1O[C@H](CO)[C@@H](O)[C@H](OC(N)=O)[C@@H]1O)c1cnc[nH]1 (stereo partly specified)
active: [12] 1.19 µM | [13] 0.944 µM | [14] 0.0531 µM
not listed: [17] | [18] | [19]
inactive: all other assays above

CCNC(=O)[C@@H]1CCCN1C(=O)[C@H](CCCN=C(N)N)NC(=O)[C@H](CC(C)C)NC(=O)[C@@H](CC(C)C)NC(=O)[C@H](Cc1ccc(O)cc1)NC(=O)[C@H](CO)NC(=O)[C@H](Cc1c[nH]c2ccccc12)NC(=O)[C@H](Cc1cnc[nH]1)NC(=O)[C@@H]1CCC(=O)N1
not listed: [17] | [18] | [19]
inactive: all other assays above

CC1CS(=O)(=O)CCN1/N=C/c1ccc([N+](=O)[O-])o1 (stereo unspecified)
not listed: [17] | [18] | [19]
inactive: all other assays above

C/C1=C2N=C(/C=C3N=C(/C(C)=C4\[N-][C@@](C)([C@@H]5N=C1[C@](C)(CCC(=O)NCC(C)OP(=O)(O)O[C@H]1[C@@H](O)[C@@H](n6cnc7cc(C)c(C)cc76)O[C@@H]1CO)[C@H]5CC(N)=O)[C@@](C)(CC(N)=O)[C@@H]4CCC(N)=O)[C@@](C)(CC(N)=O)[C@@H]\3CCC(N)=O)C(C)(C)[C@@H]/2CCC(N)=O.CC(=O)O.[Co] (stereo partly specified)
not listed: [14] | [16] | [17] | [18] | [19]
inactive: all other assays above

CCCCc1cc2c(=O)c(C(=O)OC)c[nH]c2cc1OCc1ccccc1
not listed: [15] | [17] | [18] | [19]
inactive: all other assays above

N#Cc1ccc2c(c1)N(CCCN1CCC(O)CC1)c1ccccc1S2
active: [12] 18.8 µM | [13] 26.6 µM | [14] 21.1 µM
not listed: [15] | [16] | [18] | [19]
inactive: all other assays above

CC1(C)N=C(N)N=C(N)N1c1ccc(Cl)cc1
active: [12] 0.422 µM | [13] 0.422 µM | [14] 1.19 µM
not listed: [15] | [17] | [18] | [19]
inactive: all other assays above

OCCN1CCN(CC/C=C2/c3ccccc3Sc3ccc(Cl)cc32)CC1
active: [12] 9.02 µM | [13] 11.4 µM
not listed: [14] | [15]
inactive: all other assays above

CC(=O)O[C@H]1C(=O)[C@@]2(C)[C@H]([C@H](OC(=O)c3ccccc3)[C@]3(O)C[C@H](OC(=O)[C@H](O)[C@@H](NC(=O)c4ccccc4)c4ccccc4)C(C)=C1C3(C)C)[C@]1(OC(C)=O)CO[C@@H]1C[C@@H]2O
active: [12] 0.0106 µM | [13] 0.0094 µM | [14] 0.0133 µM
not listed: [15] | [18]
inactive: all other assays above

CCCCCCCCCCCCCCCCCC(=O)OC[C@@H](O)[C@H]1OC[C@H](O)[C@H]1O
not listed: [15]
inactive: all other assays above

Nc1ncnc(Nc2ccc(Cl)cc2)n1
not listed: [14] | [17] | [18] | [19]
inactive: all other assays above
